Gli-Sufu antag = blocks Gli-Sufu signaling in a luciferase reporter | Sufu-KO-LIGHT fibroblasts, Gli luciferase reporter luminescence | inhibition, % at 5 µM | actives 0.74% (n = 340,000) | AID 588413;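 active = inhibition above about 55%, limit read from the data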;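 note: 0% = DMSO-treated cells and 100% = wells with medium but no cells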
COUP-TFII inh = blocks human COUP-TFII nuclear receptor; P24468; HEK293T NGFI-A luciferase reporter, luminescence; inhibition, % at 8.6 µM; actives 0.7% (n = 370,000);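 active = inhibition above a per-plate cutoff, mean inhibition of test wells between control levels plus 3 SD, cut at about 38% in these data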;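 note: cells cotransfected with COUP-TFII expression vector driving the NGFI-A reporter; 0% = median of COUP-TF2 test wells and 100% = reporter-only cells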
NCOA2 inhibitor = human SRC2 (NCOA2) inhibition. Q15596. HEK293 GAL4-SRC2 luciferase reporter, luminescence. inhibition, % at 9 µM. actives 0.17% (n = 370,000). AID 651957;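 active = inhibition above the mean inhibition of all tested compounds plus 3 SD, set per campaign, cut at about 52% in these data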;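 note: 0% = DMSO treated cells and 100% = cells given Gossypol at 36 µM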
SRC3 inh = human NCOA3 inhibition; inhibition, % at 3.6 µM; Q9Y6Q9; HEK293 GAL4-SRC3 luciferase reporter, luminescence; AID 588352; actives 0.17% (n = 360,000);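 active = inhibition above a per-campaign cutoff, the mean of all compounds plus 3 SD, cut at about 60% in these data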;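 note: 0% = DMSO-treated cells and 100% = gossypol-treated cells at 36 µM; higher means less SRC3-driven luciferase light from the GAL4 reporter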
LRH-1 inv ag = NR5A2 inverse agonism in reporter assay; O00482; HEK293T StAR-luciferase reporter, LRH-1 transfected, 24 h; inhibition, % at 3.6 µM; actives 0.13% (n = 360,000); AID 602396;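 active = inhibition above the mean inhibition of all tested compounds plus 3 SD, cut at about 73% in these data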;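 note: 0% = DMSO wells and 100% = reporter-only cells lacking LRH-1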
Target sequence (O00482 whole entry, looked up): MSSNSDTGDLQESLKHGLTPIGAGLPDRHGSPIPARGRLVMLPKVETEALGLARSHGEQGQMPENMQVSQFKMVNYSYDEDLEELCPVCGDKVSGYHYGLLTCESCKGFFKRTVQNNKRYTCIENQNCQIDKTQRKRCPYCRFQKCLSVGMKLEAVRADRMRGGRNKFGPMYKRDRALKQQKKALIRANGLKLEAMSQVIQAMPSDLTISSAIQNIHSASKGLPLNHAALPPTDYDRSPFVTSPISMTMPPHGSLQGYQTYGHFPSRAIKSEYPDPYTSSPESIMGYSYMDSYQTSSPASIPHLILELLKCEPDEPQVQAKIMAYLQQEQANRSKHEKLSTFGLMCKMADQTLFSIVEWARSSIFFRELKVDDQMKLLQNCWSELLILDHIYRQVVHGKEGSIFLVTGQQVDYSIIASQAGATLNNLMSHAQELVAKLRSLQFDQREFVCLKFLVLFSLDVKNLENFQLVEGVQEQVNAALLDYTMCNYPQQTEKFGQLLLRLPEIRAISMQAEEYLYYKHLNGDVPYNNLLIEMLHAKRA
SRC1 inh = inhibitors of human steroid receptor coactivator 1 (SRC1); Q15788; HEK293 GAL4-SRC1 luciferase reporter, luminescence; inhibition, % at 3.6 µM; actives 0.12% (n = 360,000);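 active = inhibition above the campaign mean plus 3 SD, with each screening campaign given its own cutoff, cut at about 60% in these data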;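 note: 0% = DMSO treated cells and 100% = gossypol at 36 µM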
VP16 Luc counter = counter-screen for COUP-TFII antagonists: inhibitors of VP16; shares compounds with COUP-TFII inh; HEK293 Gal4-VP16 luciferase reporter, luminescence; inhibition, % at 8.5 µM; actives 25% (n = 2,500); in the data active = inhibition above about 13%
NR2F2 inh conf = confirmation of human COUP-TFII (NR2F2) inhibitors; HEK293 NGFI-A luciferase reporter, luminescence; shares compounds with COUP-TFII inh; inhibition, % at 8.5 µM; actives 45% (n = 2,500);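 active = mean inhibition over three repeats above a set limit taken from the earlier primary screen, cut at about 38% in these data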;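 note: 100% = cells given the luciferase reporter alone without the COUP-TF2 vector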
Starred values were filed as active, the others as inactive; i = inactive; . = no result given. Most compounds without a hit are left out; they make up all but 1.3% or so of the library.

SMILES	Gli-Sufu antag	COUP-TFII inh	NCOA2 inhibitor	SRC3 inh	LRH-1 inv ag	SRC1 inh	VP16 Luc counter	NR2F2 inh conf
CC(C)N(Cc1cn(Cc2ccccc2)nn1)S(=O)(=O)c1ccccc1Br	.	4.0	-6.5	.	.	.	.	.
O=C(NCCO)[C@H](Cc1ccccc1)NC1(C(=O)NCCN2CCOCC2)CCCCC1	.	-6.7	.	.	.	.	.	.
CCS(=O)(=O)c1ncc(Cl)c(C(=O)Nc2ccc(S(=O)(=O)N3CCC(C)CC3)cc2)n1	20.9	48.3*	51.4	-23.9	-27.1	-52.6	76.3*	62.9*
COc1ccc(N(C(C)C(=O)N2CCC(Cc3ccccc3)CC2)S(C)(=O)=O)cc1 (stereo unspecified)	33.0	41.8*	24.2	24.0	11.2	19.3	-3.3	29.6
COc1ccccc1C(=O)N1CCC2CCN(C(=O)c3ccccc3)C2C1 (stereo unspecified)	.	9.9	-20.7	.	.	.	.	.
CN1/C(=C\C(=O)COC(=O)CN2C(=O)C3CC=CCC3C2=O)C(C)(C)c2ccccc21 (stereo unspecified)	9.1	-17.2	4.0	12.2	6.6	-3.9	.	.
COC(=O)c1ccc(COC(=O)c2[nH]c(C)c(C(C)=O)c2C)o1	28.1	40.9*	-3.8	36.1	41.8	21.4	-4.2	25.4
Cc1ccc2nc(-c3ccc(NC(=O)CSc4nnc(-c5ccccc5)n4Cc4ccco4)cc3)sc2c1	.	-20.9	-35.4	.	.	.	.	.
O=C(COc1ccc(C(=O)c2ccc(F)cc2)cc1)Nc1cccc(S(=O)(=O)N2CCOCC2)c1	3.0	47.8*	12.9	-5.4	-0.6	9.4	-8.2	33.4
C/C(=C\c1ccc(N)cc1)c1nc2ccccc2[nH]1	-70.8	-21.8	-37.8	-92.6	-64.2	-73.9	.	.
Cc1sc(NC(=O)CN2CCOCC2)nc1-c1ccc2c(c1)CCN2S(=O)(=O)c1ccccc1	45.3	64.9*	-5.8	19.4	18.2	19.2	8.5	56.0*
CN(Cc1ccc(OC(F)F)cc1)C(=O)c1cccc(S(=O)(=O)N2CCN(c3ccccc3)CC2)c1	40.7	66.7*	24.3	23.2	28.1	8.7	13.2*	55.4*
Cn1nc(C(F)(F)F)c(C#N)c1N1CCN(c2ccc(F)cc2)CC1	4.2	45.1*	41.2	50.5	3.6	42.9	11.1	30.8
CC1CCN(c2ccc(-c3cccc(NC(=O)C(F)(F)F)c3)nn2)CC1	43.6	40.6*	41.8	11.7	0.0	35.0	-0.6	32.9
COC(=O)[C@H](C)NC(=O)C(Cc1ccc2c(c1)OCO2)NC(C)=O (stereo partly specified)	.	-13.9	4.8	.	.	.	.	.
COCCCNC(=O)C[C@H]1C[C@@]2(C(=O)OC)C(=C[C@H](C(C)(C)C)O[C@@H]2C)N(Cc2ccco2)C1=O	.	-1.2	14.6	.	.	.	.	.
O=S(=O)(/C(=C/c1ccc(C(F)(F)F)cc1)c1nc2ccccc2[nH]1)c1ccccc1	-18.0	48.9*	47.6	55.0	2.1	-18.5	66.7*	62.3*
COc1ccc(NC(=O)COc2ccc(N(C)S(=O)(=O)c3ccc(Cl)cc3)cc2)cc1OC	25.7	59.1*	13.9	28.5	41.0	11.4	1.8	58.5*
O=C(c1cc2ccccc2o1)N1CCN(C/C=C/c2ccccc2)CC1	6.4	38.3*	-8.0	13.7	5.9	-6.2	-3.0	3.2
COC(=O)C1(C)CN(S(=O)(=O)c2ccc(C)cc2)c2cc(OC)ccc2C1=O (stereo unspecified)	3.4	-2.1	13.8	3.2	18.3	-61.4	.	.
COC(=O)C1=C(C)N(Cc2ccc(Br)cc2)C(=S)NC1c1ccccc1 (stereo unspecified)	.	4.0	-0.4	.	.	.	.	.
N#CCc1ccc(NC(=O)c2ccc(CN3CCc4ccccc4C3)cc2)cc1	2.2	55.8*	4.9	7.2	21.2	8.9	0.4	55.8*
CCS(=O)(=O)Nc1ccc2c(c1)C(=O)N(C)[C@@H]1CC[C@H](CC(=O)NCCOC)O[C@H]1CO2	.	-7.2	-4.3	.	.	.	.	.
COCCC(=O)N1CCc2ccc(NC(=O)c3ccc(C(F)(F)F)cc3)cc2C1	-7.2	37.8*	-11.2	6.4	7.3	13.0	-20.1	0.4

Screening data deposited in PubChem BioAssay by several laboratories.
